The results in this text go back to PubChem BioAssay.

As a reminder, the viability is a per cent measure of how many cells are alive, often set against a control. In general, inhibition refers to the percentage by which the read-out fell short of the control.

Assay [1] in a line: P. berghei load reduction in hepatocytes – cell-based, HepG2, luciferase luminescence, HepG2 viability, primary screen (AID 624349).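 Also: 100% = mean of DMSO negative control wells on the same plate.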 To be noted: P. berghei liver stage in HepG2, luciferase luminescence, concentration not given here; parasite load remaining: stronger effect = lower value; viability: measured here: HepG2 viability without parasites.
For assay [2], the target named is 6-phosphogluconate dehydrogenase, decarboxylating (Homo sapiens) (UniProt P52209). In words: inhibition of human phosphogluconate dehydrogenase – biochemical, recombinant enzyme, NADPH absorbance, primary screen (AID 1159550;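 active = at least 20% inhibition of 6-phosphogluconate dehydrogenase activity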). To be noted: recombinant 6PGD, NADPH absorbance 341 nm; at 10 µM; stronger effect = higher value.
Assay [3] is described as follows: EMT-state selective cytotoxicity in co-culture – imaging, PC-3E GFP, TEM4-18 mCherry, primary screen (AID 1345086;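 active = compounds killing one labelled cell type while sparing the other, by normalised counts and ratio limits, not self-fluorescent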;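 as to all read-outs here: cells exposed to compound for 72 h before imaging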;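 as to red/green cell ratio (normalised): normalised mesenchymal count divided by normalised epithelial count so high means epithelial killing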). To be noted: PC-3E GFP / TEM4-18 mCherry co-culture, imaging cell counts, at 1 µM; for red/green cell ratio (normalised): actives lie on both sides, counts scaled to control wells, 1 = unselective.
Assay [4] concerns the target Mitogen-activated protein kinase 7 (Homo sapiens) (UniProt Q13164). In words: Gal4-ERK5 driven luciferase induction – cell-based, HTS, primary screen (AID 1508626;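 active = luciferase signal above three times the same-plate solvent-only control wells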;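 also: luciferase driven by Gal4-ERK5 fusion binding five Gal4 sites before minimal TATA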). To be noted: HeLa Gal4-ERK5 transactivation, 18 h, at 5 µM, stronger effect = higher value.
Assay [5] can be described thus: blockers of polyQ-driven CASP3 activation – cell-based (AID 1583). To be noted: polyglutamine-induced caspase-3 activation, cell assay; stronger effect = higher value;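 tested at 10 µM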.
Assay [6] is described as follows: yeast 75Q aggregation reduction – 75Q-TubU reporter (AID 1593). The conditions noted are these: Yeast 75Q polyglutamine aggregation reporter.
Assay [7] is described as follows: restoration of touch response, mutant HTT neurons – whole organism, C. elegans mechanosensory neurons, N-terminal huntingtin (AID 1599). To be noted: C. elegans polyQ-huntingtin mechanosensory neurons, stronger effect = higher value.
Assay [8] can be described thus: blockers of cytochrome c efflux from mitochondria – biochemical, purified mitochondria (AID 1603).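 Also: mouse liver mitochondria challenged with calcium chloride; signal normalized to the plate average as 100%.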 The conditions noted are these: stronger effect = lower value.
Assay [9] is described as follows: polyglutamine aggregate formation blockers (AID 1604). To be noted: polyglutamine-induced protein aggregation inhibition assay; stronger effect = higher value; tested at 2.5 µM.
Assay [10] is described as follows: glutamate transport activators, MN-1 cells, MN-1 cell line (AID 1612).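 Also: tested at 1 µM final; 0% = mean of DMSO vehicle wells on each plate; positive means more glutamate uptake than control and negative means less.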 The conditions noted are these: MN-1 motor neuron cells, stronger effect = higher value.
Assay [11] in a line: 75Q-TubH aggregate inhibition, S. cerevisiae, yeast (AID 1616). To be noted: S. cerevisiae 75Q-TubH polyglutamine aggregation suppression; stronger effect = higher value.
A short description of assay [12]: compounds altering viability of human ES cells (AID 493140; call rule not given here;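 also: cells exposed to compounds for four days before counting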). The conditions noted are these: human embryonic stem cell survival screen; stronger effect = higher value.
Assay [13] in a line: viability loss with induced miR-34 in A549 – imaging, A549 dox-inducible miR-34, nuclei and caspase counts, primary screen (AID 1347080;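 active = compounds whose cell count with miR-34 switched on is under 0.7 times the count with it off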). To be noted: A549 miR-34 inducible, Hoechst nuclei count, 48 h.
The nature of assay [14]: MELAS cybrid and Rieske KO viability enhancers – cell-based, MELAS cybrids, Rieske KO mouse fibroblasts, CellTiter-Glo, primary screen (AID 1508586;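 active = mean z-score across replicates of 1.96 or higher in either the MELAS or the Rieske mutant cell line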;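 also: z relative to plate mean and SD of compound and empty wells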). The conditions noted are these: low glucose. (Cellular ATP, detected with luciferase, serves as a proxy for viable cell number.)
Assay [15] in a line: GFP-Q80 aggregate reduction, neuronal-like cells, cell-based, NGF-treated PC12, GFPQ80 (AID 1614).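 Also: lower means fewer inclusions and 0 means no inclusions at all.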 The conditions noted are these: PC12 NGF-treated GFP-polyQ80 inclusion reduction.
Assay [16] addresses NAD(+) hydrolase SARM1 (Homo sapiens) (UniProt Q6SZW1). Put plainly: blocking NAD cleavage by SARM1 SAM-TIR – cell lysate, NAD-Glo luminescence (AID 1508614;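 active = compound whose remaining NAD level is above about 45 nM, limit read from the data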;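 also: higher remaining NAD means stronger inhibition of SARM1 NADase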). To be noted: SAM-TIR HEK293T lysate NADase, at 1 µM, stronger effect = higher value.
Where [17] appears, read: measured here: epithelial PC-3E GFP cell survival.
[18] abbreviates: measured here: mesenchymal TEM4-18 mCherry cell survival.
The mark [19] stands for this setting: stronger effect = lower value, cell number ratio, induced over uninduced.
[20] abbreviates: measured here: relative caspase fold change +Dox/-Dox.
The mark [21] stands for this setting: measured here: total cells with miR-34 induction, stronger effect = lower value.
[22] abbreviates: measured here: total cells without miR-34 induction.
Setting [23] is: MELAS cybrid survival, CellTiter-Glo 48 h, stronger effect = higher value.
[24] abbreviates: Rieske KO mouse fibroblast survival, CellTiter-Glo 72 h.

Where “and” joins values, the source holds several entries; their conditions need not be identical. Equal values may be shown once. For some assays here: Measured potencies and affinities stand elsewhere. Calls of active or inactive are those of the source. Rule as the data show it, unless noted: active = parasite load remaining mostly below about 12% (no sharp cut-off); inactive = mostly above about 10%.

Chain of Mitogen-activated protein kinase 7 (Homo sapiens) (Q13164 whole entry, looked up, the tested form may be a part): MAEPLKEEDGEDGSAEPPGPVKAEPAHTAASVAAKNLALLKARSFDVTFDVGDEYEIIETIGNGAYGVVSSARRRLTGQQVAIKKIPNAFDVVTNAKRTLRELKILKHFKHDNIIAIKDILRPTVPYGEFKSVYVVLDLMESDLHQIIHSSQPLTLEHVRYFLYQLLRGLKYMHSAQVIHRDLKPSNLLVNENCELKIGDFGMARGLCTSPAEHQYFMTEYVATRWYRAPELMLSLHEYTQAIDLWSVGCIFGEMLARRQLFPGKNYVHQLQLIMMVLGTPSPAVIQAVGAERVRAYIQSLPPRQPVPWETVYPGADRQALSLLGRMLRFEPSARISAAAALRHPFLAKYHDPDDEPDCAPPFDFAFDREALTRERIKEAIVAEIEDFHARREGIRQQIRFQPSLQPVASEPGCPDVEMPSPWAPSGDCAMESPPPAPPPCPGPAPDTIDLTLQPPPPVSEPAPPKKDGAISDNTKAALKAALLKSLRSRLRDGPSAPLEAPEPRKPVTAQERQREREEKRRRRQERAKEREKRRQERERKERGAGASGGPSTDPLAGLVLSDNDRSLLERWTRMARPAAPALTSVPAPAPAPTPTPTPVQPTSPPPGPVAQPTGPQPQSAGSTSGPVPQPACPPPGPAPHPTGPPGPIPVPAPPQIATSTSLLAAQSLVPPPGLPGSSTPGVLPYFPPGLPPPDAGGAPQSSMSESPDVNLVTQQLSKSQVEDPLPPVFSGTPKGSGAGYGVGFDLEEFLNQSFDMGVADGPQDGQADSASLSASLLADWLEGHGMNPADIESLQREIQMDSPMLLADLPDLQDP
Chain of 6-phosphogluconate dehydrogenase, decarboxylating (Homo sapiens) (P52209 whole entry, looked up): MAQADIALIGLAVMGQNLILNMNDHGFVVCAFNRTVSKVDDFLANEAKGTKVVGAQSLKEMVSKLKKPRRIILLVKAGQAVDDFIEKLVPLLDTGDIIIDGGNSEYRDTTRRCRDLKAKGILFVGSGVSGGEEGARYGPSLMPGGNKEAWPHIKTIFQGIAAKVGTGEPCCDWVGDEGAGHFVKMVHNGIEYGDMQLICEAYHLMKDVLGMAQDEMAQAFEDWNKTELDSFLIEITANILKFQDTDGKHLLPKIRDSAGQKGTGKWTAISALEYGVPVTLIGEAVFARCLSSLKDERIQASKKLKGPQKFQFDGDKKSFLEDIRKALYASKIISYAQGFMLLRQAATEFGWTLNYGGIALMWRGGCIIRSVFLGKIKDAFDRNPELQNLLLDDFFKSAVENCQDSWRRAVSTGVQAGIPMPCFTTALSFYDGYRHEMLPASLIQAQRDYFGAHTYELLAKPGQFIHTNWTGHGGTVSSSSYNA
Chain of NAD(+) hydrolase SARM1 (Homo sapiens) (Q6SZW1 whole entry, looked up): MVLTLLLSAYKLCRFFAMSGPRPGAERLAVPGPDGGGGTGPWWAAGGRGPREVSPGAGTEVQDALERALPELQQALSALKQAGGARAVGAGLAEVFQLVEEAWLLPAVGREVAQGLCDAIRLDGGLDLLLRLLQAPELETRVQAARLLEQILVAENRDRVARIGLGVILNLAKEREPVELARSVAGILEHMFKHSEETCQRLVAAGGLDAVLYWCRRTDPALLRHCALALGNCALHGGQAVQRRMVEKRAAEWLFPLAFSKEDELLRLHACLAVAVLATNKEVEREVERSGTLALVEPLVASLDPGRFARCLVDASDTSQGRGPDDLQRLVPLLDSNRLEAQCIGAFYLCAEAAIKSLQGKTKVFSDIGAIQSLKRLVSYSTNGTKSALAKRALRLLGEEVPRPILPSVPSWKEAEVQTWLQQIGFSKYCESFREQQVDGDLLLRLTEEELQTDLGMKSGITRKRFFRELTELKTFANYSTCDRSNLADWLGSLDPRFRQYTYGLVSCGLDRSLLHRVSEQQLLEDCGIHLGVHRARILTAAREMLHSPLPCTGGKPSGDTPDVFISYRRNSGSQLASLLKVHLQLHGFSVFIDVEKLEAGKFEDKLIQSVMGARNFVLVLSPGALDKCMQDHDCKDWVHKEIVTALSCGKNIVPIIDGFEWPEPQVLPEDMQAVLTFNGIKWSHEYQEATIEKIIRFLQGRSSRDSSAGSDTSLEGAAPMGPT

Take `COc1cc(/C=C/C(=O)O)ccc1O`: in [1], the parasite load remaining is 186% (inactive) and the viability came to 69.3%. Further, the inhibition in [2] is 3.09% (inactive). The red/green cell ratio (normalised) in assay [3] is 1.05 (inactive). Further, the normalised cell number in assay [3] (setting [17]) came out at 1. The same molecule displayed a normalised cell number in assay [3] (setting [18]) of 1.05. Also, in [4], the luciferase signal was 48 AU (inactive).

Regarding `O=c1cc(-c2ccccc2)oc2cc(O)cc(O)c12`, the inhibition in assay [5] was 16.7%; in assay [2] it was 13.6% (inactive). Moreover, the score in assay [6] was -0.45. In addition, the rescue above control in assay [7] was 1.21. The cytochrome c release ratio in assay [8] amounted to 0.64. Besides, the inhibition of aggregation in [9] amounted to 83.3%. In addition, the glutamate uptake change in [10] was -33.9%. This molecule also returned an aggregation suppression score in assay [11] of 0.573. The survival in assay [12] was 11.8 (inactive). In [1], the parasite load remaining is 112% (inactive) and 75% (inactive). For the same molecule, the viability in [1] was 98.1% and 69.3%. In assay [3], the red/green cell ratio (normalised) is 0.89 (inactive). Moreover, the normalised cell number in assay [3] (setting [17]) worked out at 1.21; in assay [3] (setting [18]), 1.08. Further, the fold change in assay [13] (setting [19]) was 0.807 (inactive) and 0.948 (inactive); in assay [13] (setting [20]) it was 1.38 and 0.939. Further, the cell count is 5370 and 8220 in assay [13] (setting [21]); 6660 and 8680 in assay [13] (setting [22]). Further, the results for the z-score in assay [14] (setting [23]) and in assay [14] (setting [24]) were -0.289 (inactive) and 0.583, respectively. In addition, the luciferase signal in [4] is 136 AU (inactive).

Consider `CC[C@H]1OC(=O)[C@H](C)[C@@H](O[C@H]2C[C@@](C)(OC)[C@@H](O)[C@H](C)O2)[C@H](C)[C@@H](O[C@@H]2O[C@H](C)C[C@H](N(C)C)[C@H]2O)[C@](C)(O)C[C@@H](C)/C(=N\OCOCCOC)[C@H](C)[C@@H](O)[C@]1(C)O`, for which the inhibition in [5] was 1.74%; in assay [2], 16.8% (inactive). Further, the score in [6] came out at 0.81. In assay [7], the rescue above control was determined as 1.9. In [8], the cytochrome c release ratio amounted to 0.93. This molecule also had an inhibition of aggregation in assay [9] of 60.6%. Further, in [10], the glutamate uptake change was 2.1%. In assay [15], this molecule registered an inclusion score of 2. Further, in [11], the aggregation suppression score was 0.306. For the same molecule, the parasite load remaining in assay [1] was 160% (inactive) and 51.6% (inactive). The viability in assay [1] was 87.6% and 99.8%. In addition, in assay [3], the red/green cell ratio (normalised) was 1 (inactive). Besides, the normalised cell number in assay [3] (setting [17]) and in assay [3] (setting [18]) was 1.13 throughout. Also, the values for the fold change in assay [13] (setting [19]) and in [13] (setting [20]) were 0.869 (inactive) and 4.54, respectively. Moreover, the cell count in [13] (setting [21]) was 10400; in assay [13] (setting [22]), 12000. Besides, the z-score in assay [14] (setting [23]) was -0.323 (inactive); in [14] (setting [24]), -0.397. Further, in assay [16], the remaining NAD was 10 nM (inactive). For the same molecule, the luciferase signal in assay [4] is 84 AU (inactive).
